The nature of assay [1]: inhibitors of TNFa-induced NFkB p65 translocation, primary screen, imaging, HUVEC, MLSMR starter and 10KST1 sets (AID 438;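 active = inhibition above 20% together with a positive visual image hit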;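 also: compound added about 3h40 before a 20 min TNFalpha stimulation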;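 as to inhibition: signal is the nuclear over cytoplasmic p65 intensity ratio per well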). The settings on record: HUVEC TNFa-induced p65 nuclear translocation; cell count: measured here: nuclei count (cytotoxicity indicator), at 2.08 µM; inhibition: at 2 µM, stronger effect = higher value, 0% TNFa-plus-vehicle, 100% no-TNFa wells.
A short description of assay [2]: inhibitors of mutant huntingtin aggregation, primary screen, imaging, exon1htt(103Q)mCFP cells, high-content imaging (AID 483).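 Also: compound exposure lasted 3 days before fixation.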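 As to nuclei count: percent of the per-plate median nuclei count of sample wells.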 The settings on record: exon1htt(103Q)mCFP cell line, aggregate imaging, at 2 µM; inhibition of aggregation: stronger effect = higher value; nuclei count: measured here: cell count, toxicity.
Assay [3] can be described thus: inhibitors of E-selectin induction by TNFa, primary screen, imaging, HUVEC, immunofluorescence, MLSMR starter and 10KST1 sets (AID 487;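 active = visually confirmed hit in the image check and inhibition above 20%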;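 as to inhibition: signal is fraction of cell area covered by stained E-selectin grains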;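 as to nuclei count: 100% = median nuclei count of all wells on the same plate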). The settings on record: HUVEC TNFalpha-induced E-selectin immunofluorescence imaging, at 2 µM; inhibition: stronger effect = higher value; nuclei count: measured here: cell number, toxicity.
Assay [4] has as its target Voltage-gated potassium channel subunit beta-2 (Rattus norvegicus) (UniProt P62483). In words: KvBeta enzyme negative modulators, primary screen, biochemical, NADPH fluorescence (AID 622;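 active = fluorescence slope higher than the sample average by over 3 SD, cut at about -0.22 in these data, passing the limit was not always enough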;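 also: slope of raw intensity against log time taken from 70 to 1610 s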). The settings on record: recombinant KvBeta, 4-cyanobenzaldehyde reduction, at 10 µM, stronger effect = higher value.
Assay [5] has the same target. In words: KvBeta positive modulators, primary screen, biochemical, NADPH fluorescence (AID 623;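 active = NADPH fluorescence slope more negative than the mean of all samples by about 3 SD, 99.7% confidence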;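 also: fluorescence intensity change per second fitted from 20 to 320 s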). The settings on record: Recombinant KvBeta, NADPH fluorescence decrease slope, 10 min; at 10 µM; stronger effect = lower value.
In assay [6] the target is Alpha-2C adrenergic receptor (Homo sapiens) (UniProt P18825). In words: modulators of alpha2C/GIRK thallium flux, primary screen, cell-based, HEK293 alpha2C/GIRK1/2 (AID 624;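 active = fluorescence slope after compound addition differing from the mean of all screened samples at 99.7% confidence, in either direction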;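 also: slope of fluorescence ratio to pre-addition baseline per second over 15 to 24 s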). The settings on record: thallium flux BTC fluorescence, at 10 µM, actives lie on both sides.
Assay [7] can be described thus: inhibitors of Sendai virus-induced IRF3 signaling, primary screen, TLR/RLR signaling modifier project, cell-based, Sendai virus stimulus, luciferase, 10K MLSCN set (AID 602276;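 active = inhibition at or above 50% at 10 µM; inactive = inhibition below 50%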;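 also: firefly luciferase from ISG56 promoter only with Renilla not read in this screen; 0% = Sendai virus plus DMSO and 100% = medium plus DMSO without virus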). The settings on record: HEK293 RL24 IRF3 luciferase reporter, at 10 µM, stronger effect = higher value. A general note: A reporter such as luciferase makes a cellular process visible.
Assay [8] in a line: inhibitors of poly I:C-induced TLR3 signaling, primary screen, cell-based, poly I:C stimulus, luciferase, 10K MLSCN set (AID 602277;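 active = inhibition of the reporter signal at or above 50%; inactive = inhibition below 50%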). The settings on record: HEK293-TLR3 RL24 IRF3 luciferase reporter, at 10 µM, stronger effect = higher value.

The values below come from PubChem BioAssay.

For orientation: inhibition means the relative decrease from the control value, in per cent.

The structures appear in SMILES notation. Activity calls are given as the source filed them.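 The calls were made as follows, unless noted: active = visual image review flags a hit and inhibition of aggregation exceeds 20%; inconclusive = visual hit but inhibition at or below 20%; inactive = no hit on visual image review.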

Alpha-2C adrenergic receptor (Homo sapiens), sequence (P18825 whole entry, looked up): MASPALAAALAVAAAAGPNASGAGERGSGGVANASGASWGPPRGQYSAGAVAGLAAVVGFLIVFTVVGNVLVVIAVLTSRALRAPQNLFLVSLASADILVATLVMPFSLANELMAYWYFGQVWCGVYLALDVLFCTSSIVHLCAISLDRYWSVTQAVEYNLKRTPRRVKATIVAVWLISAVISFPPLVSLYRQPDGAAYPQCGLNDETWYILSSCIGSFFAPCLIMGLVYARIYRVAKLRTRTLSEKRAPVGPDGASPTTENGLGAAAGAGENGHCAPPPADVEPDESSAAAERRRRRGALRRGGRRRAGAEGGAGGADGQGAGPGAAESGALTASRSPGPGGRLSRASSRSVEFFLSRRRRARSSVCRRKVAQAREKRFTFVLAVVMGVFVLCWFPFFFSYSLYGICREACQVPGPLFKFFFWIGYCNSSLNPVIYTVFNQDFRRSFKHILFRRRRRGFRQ
Voltage-gated potassium channel subunit beta-2 (Rattus norvegicus), sequence (P62483 whole entry, looked up): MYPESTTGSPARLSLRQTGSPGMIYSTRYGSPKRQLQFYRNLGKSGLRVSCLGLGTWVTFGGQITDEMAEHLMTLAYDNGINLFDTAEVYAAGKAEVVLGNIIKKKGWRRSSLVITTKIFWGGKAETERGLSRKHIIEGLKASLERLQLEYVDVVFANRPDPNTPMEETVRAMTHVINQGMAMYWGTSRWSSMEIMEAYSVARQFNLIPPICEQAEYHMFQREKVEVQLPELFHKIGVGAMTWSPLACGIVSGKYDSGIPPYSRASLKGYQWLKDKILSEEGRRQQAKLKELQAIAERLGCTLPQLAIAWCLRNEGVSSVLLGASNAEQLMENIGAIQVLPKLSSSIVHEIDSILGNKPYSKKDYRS

Take `CNC(=O)CSc1nnc(-c2cccc(S(=O)(=O)N3CCOCC3)c2)n1-c1ccc(F)cc1`: in assay [1], the cell count was 474. The inhibition in assay [1] is 7.2% (inactive); in assay [3], -18.5% (inactive); in assay [7], 6.45% (inactive); in assay [8] it was 26% (inactive). Besides, the inhibition of aggregation in assay [2] was 13.2% (inactive). For the same compound, the nuclei count in assay [2] is 104%; in assay [3] it was 106%. In addition, the fluorescence slope in assay [4] is -0.376 (inactive). In addition, in assay [5], the NADPH fluorescence slope was -6.4e-05 (inactive). The slope in assay [6] was 0.00569 (inactive).
For the compound `Cc1ccc2c(c1)NC(=O)C(CC(=O)NCCCN1CCN(c3cc(Cl)ccc3C)CC1)O2` (centres undefined), in assay [1], the cell count was determined as 640. Besides, the inhibition in assay [1] was 4.1% (inactive); in assay [3] it was 8.8% (inactive); in assay [7] it was -15.5% (inactive); in assay [8], -8.91% (inactive). Also, the inhibition of aggregation in assay [2] was -19% (inactive). Also, the nuclei count in assay [2] was 82.6%; in assay [3] it was 123%. For the same compound, the fluorescence slope in assay [4] was -0.55 (inactive). The NADPH fluorescence slope in assay [5] was 3.4e-05 (inactive). Also, the slope in assay [6] is 0.00483 (inactive).
With `CCCCc1cc2c(c(NC(C)=O)n1)c(=O)oc1ccccc12`, the cell count in assay [1] turned out to be 620. Further, the inhibition in assay [1] was -9.4% (inactive); in assay [3] it was 3.6% (inactive); in assay [7] it was 12.1% (inactive); in assay [8] it was 40.5% (inactive). The inhibition of aggregation in assay [2] is 14.7% (inactive). The figures for the nuclei count in assay [2] and in assay [3] were 110% and 104%, respectively. In addition, the fluorescence slope in assay [4] is -0.509 (inactive). The NADPH fluorescence slope in assay [5] was -2.7e-05 (inactive). The slope in assay [6] is 0.00617 (inactive).
Consider `Cc1ccc2[nH]c(=O)c(C(c3nnnn3CCc3ccccc3)N3CCOCC3)cc2c1` (centres undefined), for which the cell count in assay [1] was found to be 715. The inhibition in assay [1] was -3.9% (inactive); in assay [3], -38.7% (inactive); in assay [7], 0.935% (inactive); in assay [8], 26.5% (inactive). Besides, the inhibition of aggregation in assay [2] is 1.1% (inactive). The nuclei count in assay [2] was 99%; in assay [3] it was 95.6%. In addition, the fluorescence slope in assay [4] was -0.482 (inactive). In assay [5], the NADPH fluorescence slope was -4.6e-05 (inactive). Besides, in assay [6], the slope was 0.0072 (inactive).
In the case of `COc1ccccc1N1CCN(C(CNS(=O)(=O)c2cc(F)ccc2F)c2cccnc2)CC1` (centres undefined), the cell count in assay [1] was 557. Besides, the inhibition was 7.2% (inactive) in assay [1], -5% (inactive) in assay [3], 9.38% (inactive) in assay [7] and 22.5% (inactive) in assay [8]. Moreover, in assay [2], the inhibition of aggregation is -5.9% (inactive). In addition, the nuclei count in assay [2] came to 96.7%; in assay [3], 108%. Besides, the fluorescence slope in assay [4] is -0.359 (inactive). For the same compound, the NADPH fluorescence slope in assay [5] is -5.8e-05 (inactive). The slope in assay [6] was 0.00529 (inactive).
For the compound `CCN(CC)c1nc2cc(OC)ccc2cc1C#N`, in assay [1], the cell count worked out at 386. In addition, the inhibition in assay [1] was -7.8% (inactive); in assay [3] it was -50.8% (inactive); in assay [7], 12.7% (inactive); in assay [8], 41% (inactive). The inhibition of aggregation in assay [2] is 8.6% (inactive). Besides, the nuclei count in assay [2] amounted to 101%; in assay [3], 114%. The fluorescence slope in assay [4] is -0.584 (inactive). Also, the NADPH fluorescence slope in assay [5] was -6.9e-06 (inactive). Besides, the slope in assay [6] is 0.00563 (inactive).
Regarding `Oc1ccc(C=Nc2cccc3ncccc23)c(O)c1`, the cell count in assay [1] was 682. The inhibition is -40.5% (inactive) in assay [1], -138% (inactive) in assay [3], 11.3% (inactive) in assay [7] and 17.3% (inactive) in assay [8]. Also, the inhibition of aggregation in assay [2] is -10% (inactive). The nuclei count in assay [2] was 111%; in assay [3], 118%. In assay [4], the fluorescence slope was -0.483 (inactive). In addition, in assay [5], the NADPH fluorescence slope is -2.5e-05 (inactive). Moreover, the slope in assay [6] was 0.00472 (inactive).
In the case of `COCCNC(=O)C(C)N(c1ccc(Oc2ccccc2)cc1)S(C)(=O)=O` (centres undefined), the cell count in assay [1] is 333. For the same compound, the inhibition in assay [1] is 2.5% (inactive); in assay [3], -21.7% (inactive); in assay [7], 14.7% (inactive); in assay [8], 23.7% (inactive). The inhibition of aggregation in assay [2] is -15.1% (inactive). Besides, the nuclei count turned out to be 98.6% in assay [2] and 111% in assay [3]. Besides, in assay [4], the fluorescence slope is -0.445 (inactive). The NADPH fluorescence slope in assay [5] is -6.4e-05 (inactive). For the same compound, in assay [6], the slope is 0.00568 (inactive).
Regarding `COc1cccc(-c2csc3nc[nH]c(=O)c23)c1`, the cell count in assay [1] amounted to 517. In addition, the inhibition in assay [1] was 4.9% (inactive); in assay [3], -72.4% (inactive); in assay [7], 8.62% (inactive); in assay [8] it was 2.24% (inactive). Besides, the inhibition of aggregation in assay [2] is -18.2% (inactive). Moreover, the nuclei count in assay [2] is 98.7%; in assay [3] it was 97.9%. The fluorescence slope in assay [4] is -0.426 (inactive). The NADPH fluorescence slope in assay [5] was -3.4e-05 (inactive). Moreover, in assay [6], the slope is 0.0038 (inactive).
As for `COc1ccc(S(=O)(=O)NCc2ccc3c(c2)OCO3)cc1C(=O)O`, the cell count in assay [1] amounted to 379. The inhibition in assay [1] was -4.7% (inactive); in assay [3] it was -41.3% (inactive); in assay [7] it was 9.22% (inactive); in assay [8], 20.8% (inactive). Further, the inhibition of aggregation in assay [2] was -1.8% (inactive). The nuclei count is 120% in assay [2] and 107% in assay [3]. In assay [4], the fluorescence slope is -0.324 (inactive). The NADPH fluorescence slope in assay [5] was -8.9e-06 (inactive). In addition, in assay [6], the slope is 0.00676 (inactive).
`Cc1cc(=O)[nH]c(SCC(=O)NCc2ccco2)n1`: in assay [1], the cell count was 355. Further, the inhibition in assay [1] is 8.2% (inactive); in assay [3], 12.5% (inactive); in assay [7], 18.4% (inactive); in assay [8] it was 20.9% (inactive). For the same compound, the inhibition of aggregation in assay [2] was 0% (inactive). Moreover, the nuclei count amounted to 95.2% in assay [2] and 98% in assay [3]. The fluorescence slope in assay [4] was -0.57 (inactive). Further, in assay [5], the NADPH fluorescence slope was -7.3e-05 (inactive). Besides, the slope in assay [6] was 0.00478 (inactive).
With `OC(CN1CCCCC1)Cn1c(C(F)(F)F)nc2ccccc21` (centres undefined), the cell count in assay [1] was 730. The inhibition is -17.7% (inactive) in assay [1], -98.5% (inactive) in assay [3], 12.8% (inactive) in assay [7] and 24.9% (inactive) in assay [8]. In addition, in assay [2], the inhibition of aggregation is 25.1% (inactive). Further, the nuclei count in assay [2] came to 122%; in assay [3], 95.5%. Besides, in assay [4], the fluorescence slope is -0.362 (inactive). Moreover, the NADPH fluorescence slope in assay [5] was -7.1e-05 (inactive). Further, in assay [6], the slope was 0.00651 (inactive).
Consider `Cc1nc(N2CCN(c3ncccn3)CC2)c2oc3ccccc3c2n1`, for which, in assay [1], the cell count was found to be 583. Further, the inhibition in assay [1] is -8.7% (inactive); in assay [3], -56.1% (inactive); in assay [7] it was -3.03% (inactive); in assay [8], -57.2% (inactive). Further, the inhibition of aggregation in assay [2] is 0.3% (inactive). Moreover, the nuclei count in assay [2] was 106%; in assay [3], 104%. For the same compound, in assay [4], the fluorescence slope was -0.432 (inactive). Besides, the NADPH fluorescence slope in assay [5] was -1.4e-05 (inactive). Also, in assay [6], the slope was 0.00731 (inactive).
Take `O=C(Cc1c(F)cccc1Cl)Nc1ccncc1`: the cell count in assay [1] stood at 285. The inhibition in assay [1] was 4.3% (inactive); in assay [3], -34.2% (inactive); in assay [7], 12.9% (inactive); in assay [8], 11.9% (inactive). Also, the inhibition of aggregation in assay [2] was 1% (inactive). For the same compound, the nuclei count in assay [2] worked out at 104%; in assay [3], 124%. In addition, the fluorescence slope in assay [4] was -0.334 (inactive). Moreover, the NADPH fluorescence slope in assay [5] was 2.5e-05 (inactive). In addition, the slope in assay [6] is 0.00621 (inactive).
